Compound activity deposited in PubChem by The Scripps Research Institute Molecular Screening Center.
This is a sample that favours compounds with a hit; in the whole collection about 3.4% have one here.
GPR151 activ: human GPR151 activation; Q8TDV0; PathHunter beta-arrestin GPR151 cells, luminescence; activation, % at 11.2 µM; 650,000 tested, 1% active; AID 1508602; in the data active = activation above about 4.9%
Target sequence (Q8TDV0 whole entry, looked up): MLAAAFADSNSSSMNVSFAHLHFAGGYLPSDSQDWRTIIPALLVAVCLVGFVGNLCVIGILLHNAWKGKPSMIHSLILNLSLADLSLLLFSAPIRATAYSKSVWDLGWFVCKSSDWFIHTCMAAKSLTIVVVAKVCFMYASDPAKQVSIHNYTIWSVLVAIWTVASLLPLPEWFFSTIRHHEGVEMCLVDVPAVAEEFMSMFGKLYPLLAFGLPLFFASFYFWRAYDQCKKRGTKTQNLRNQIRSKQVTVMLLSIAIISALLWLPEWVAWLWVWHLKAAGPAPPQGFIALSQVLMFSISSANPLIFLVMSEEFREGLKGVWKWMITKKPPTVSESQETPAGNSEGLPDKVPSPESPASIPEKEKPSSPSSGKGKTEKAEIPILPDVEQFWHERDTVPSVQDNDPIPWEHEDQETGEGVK
MITF inh: human MITF inhibition, primary screen; O75030; AlphaScreen MITF homodimerization, bead proximity signal; inhibition, % at 2.6 µM; 650,000 tested, 0.91% active; AID 1259374; in the data active = inhibition above about 50%
TEAD-YAP block: TEAD-YAP interaction inhibition; HEK-TIYL cells, TEAD-Gal4/YAP UAS-luciferase luminescence; inhibition, % at 9.12 µM; 640,000 tested, 1.4% active; AID 1259422; in the data active = inhibition above about 32%
FBW7 act: human FBW7 E3 ligase activation, primary screen. AlphaScreen FBW7–phospho-cyclin E peptide binding, activator screen. 650,000 tested, 0.13% active. normalized activity (activation), % at 26.1 µM; in the data active = normalized activity above about 1.9%;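 also: purified mutant Fbw7 with reduced substrate affinity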
GPR151 conf act: human GPR151 activation, confirmation screen | GPR151 PathHunter beta-arrestin cells, luminescence, 90 min; % of EA-reagent control over plate median | activation, % at 11.2 µM | shares compounds with GPR151 activ | 6,700 tested, under 10 active;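 active = mean percent activation across replicates above the confirmation screen cutoff of 4.91%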
GPR119 counter: counter-screen for GPR151 activators: effect on human GPR119 | shares compounds with GPR151 activ | GPR119 PathHunter beta-arrestin cells, luminescence, 90 min; 0 = compound-well median, 100 = enzyme-acceptor control | activation, % at 11.2 µM | 6,700 tested, 0.3% active | AID 1508611;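 active = mean percent activation in the counterscreen above 29.09%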;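 also: counterscreen on off-target GPR119 to flag nonselective hits from the GPR151 activator screen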
Large screens that a line does not name were inactive (follow-up assays come after a bar, where shown); ! = not confirmed by another sample.

CN(C)c1ccc(/C=N/NC(=O)c2cc(O)cc(O)c2)cc1	none
Cc1ccc(C)n1-c1ccccc1C(=O)O	none
Cc1cccnc1C(c1ccccc1)N(C)C(=O)C1CCN(C(=O)c2ccoc2)CC1 (stereo unspecified)	none
O=C(CSc1nnnn1-c1cccc(O)c1)Nc1ccccc1[N+](=O)[O-]	none
COc1cc(Br)cc(CN2CCN(C=O)CC2)c1O	GPR151 activ 7.3 | GPR151 conf act inactive | GPR119 counter inactive
Cc1ccccc1-n1c2nc(=O)[nH]c(=O)c-2cc2c(Cl)cccc21	GPR151 activ 8.3 | GPR151 conf act inactive | GPR119 counter inactive
CCOc1ccccc1N(C)C(=O)c1nn(-c2cc(OC)cc(OC)c2)c(=O)c2ccccc12	GPR151 activ 6.6 | GPR151 conf act inactive | GPR119 counter inactive
O=S(=O)(NCc1ccccc1)c1cccc(S(=O)(=O)c2ccccc2)c1	none
Oc1ccc(Nc2nc(-c3ccc(Cl)cc3)cs2)cc1	none (no result: TEAD-YAP block, FBW7 act)
CCN(CC)S(=O)(=O)c1ccc(N=Cc2c(O)[nH]c(=S)[nH]c2=O)cc1	none
CCCc1cc(=O)[nH]c(SCC(=O)N2CCN(c3ccccc3OC)CC2)n1	GPR151 activ 6.7 | GPR151 conf act inactive | GPR119 counter inactive
O=C(O)CCCCCN1C(=O)C(O)=C(C(=O)/C=C/c2ccccc2)C1c1ccccc1Cl (stereo unspecified)	GPR151 activ 5.0 | GPR151 conf act inactive | GPR119 counter inactive
CCCS(=O)(=O)N1CCN(Cc2ccc(OC)cc2)CC1	none
CNS(=O)(=O)c1cccc(C(=O)OCC(=O)C(C)(C)C)c1	GPR151 activ 7.1 | GPR151 conf act inactive | GPR119 counter inactive
COCCCN1C(=O)C(O)=C(C(=O)c2ccco2)C1c1ccc(C(C)(C)C)cc1 (stereo unspecified)	none
C=CCN1C(=O)/C(=C\c2cc(Cl)c(O)c(OCC)c2)C(=O)NC1=S	GPR151 activ 7.4 | GPR151 conf act inactive | GPR119 counter inactive
CC(C)(COC(=O)c1cccc2ccccc12)N=C1NS(=O)(=O)c2ccccc21	GPR151 activ 6.1 | GPR151 conf act inactive | GPR119 counter inactive
NC(=O)C1CCN(C(=O)C(=O)c2cn(CC(=O)N3CCCCCC3)c3ccccc23)CC1	GPR151 activ 6.2 | GPR151 conf act inactive | GPR119 counter inactive
COc1ccc(CCN2C(=O)CC(C(=O)Nc3ccc(Cl)cc3)SC2=Nc2ccc(F)cc2)cc1OC (stereo unspecified)	GPR151 activ 5.4 | GPR151 conf act inactive | GPR119 counter inactive
COCCNC(=O)c1c(N)n(CCc2ccc(OC)c(OC)c2)c2nc3ccccc3nc12	GPR151 activ 10 | GPR151 conf act inactive | GPR119 counter inactive
Cc1nnc(SCC(=O)N2c3ccccc3Sc3ccccc32)n1N	GPR151 activ 7.4 | GPR151 conf act inactive | GPR119 counter inactive
COCCNC(=O)N1CCN(c2nc3ccc(SC)cc3s2)CC1	none
C=CCN(c1ccc(C(=O)N(C)Cc2ccccc2)cc1)S(C)(=O)=O	none
FC(F)Sc1ccc(-c2cn3c(n2)CCC3)cc1	none
COc1ccc(OCC#CCNC(C)(C)C)cc1	GPR151 activ 8.7 | GPR151 conf act inactive | GPR119 counter inactive
C[N+](C)(CCCC(=O)c1ccc(C(=O)CCC[N+](C)(C)Cc2ccccc2Cl)cc1)Cc1ccccc1Cl	GPR151 activ 5.8 | GPR151 conf act inactive | GPR119 counter inactive
COCCNc1ccc2ncc(-c3cccc(F)c3)n2n1	none
CCOc1ccccc1NC(=O)c1ccc(CNc2c(N3CCC(C)CC3)c(=O)c2=O)cc1	none
Cc1ccccc1-n1c(=O)c2ccccc2n(Cc2cc(=O)n3ccccc3n2)c1=O	none
O=C(Nc1ccccc1)c1ccccc1OCC(O)Cn1c2ccccc2c2ccccc21 (stereo unspecified)	GPR151 activ 13 | GPR151 conf act inactive | GPR119 counter inactive
COc1ccc(-n2nnc3c(N4CCN(C(=O)CC5CCCCC5)CC4)ncnc32)cc1	none
CCC(C)(C)NC(=O)C1CCN(S(=O)(=O)c2ccc(F)cc2)CC1	none
COc1ccc(-c2ccc(C(C)=O)cc2)cc1	none
CCOc1ccc(S(=O)(=O)N(CC(=O)NCCc2ccccc2)c2ccc(C)cc2)cc1	none
Cc1cccc(OC(C)C(=O)Nc2ccccc2C#N)c1 (stereo unspecified)	none
Fc1ccccc1C1CCN(Cc2nnnn2C2CCCC2)CC1	none
COc1ccccc1N1CCN(c2ncnc3c2cnn3-c2cccc(C)c2)CC1	none
O=C(NCCn1cc(SCc2ccc(Br)cc2)c2ccccc21)c1ccc(F)cc1	GPR151 activ 5.0 | GPR151 conf act inactive | GPR119 counter inactive
CC(C)c1nnc(C2CCN(S(=O)(=O)c3ccccc3)CC2)o1	none
COc1ccc(N2CC(c3nc(-c4cc(OC)c(OC)c(OC)c4)no3)CC2=O)cc1Cl (stereo unspecified)	none
CCOC(=O)c1c(NC(=O)c2cc3cc(Cl)ccc3oc2=O)sc(C(C)=O)c1C	GPR151 activ 8.1 | GPR151 conf act inactive | GPR119 counter inactive
CCOc1ccccc1-n1c(=S)sc2c(=O)n(-c3ccccc3)c(SCC(=O)Nc3ccc(C)cc3)nc21	none
CC(=O)Nc1ccc(Nc2nc(-c3c(C)nc4ncccn34)cs2)cc1	none
CN(C)c1ncnc2c1C(c1ccc([N+](=O)[O-])cc1)c1c(ncnc1N(C)C)O2	GPR151 activ 6.2 | GPR151 conf act inactive | GPR119 counter inactive
COCCCN1C(=O)C2C(C(=O)Nc3cccc(SC)c3)C3C=CC2(O3)C1C(=O)NC1CCCCC1 (stereo unspecified)	GPR151 activ 5.8 | GPR151 conf act inactive | GPR119 counter inactive
NC(=O)c1ccccc1NC(=O)c1ccc(Cl)cc1	none
CC(=O)Nc1ccc(NC(=O)C/C(C)=N/NC(=O)C(=O)NCCO)cc1	GPR151 activ 5.8 | GPR151 conf act inactive | GPR119 counter inactive
CCOc1cc(C=C(C#N)C#N)ccc1OC(=O)c1cccs1	GPR151 activ 12 | GPR151 conf act inactive | GPR119 counter inactive
Cc1ccc(C)c(S(=O)(=O)NCCCC(=O)Nc2ccc(S(N)(=O)=O)cc2)c1	none
CC(C)C(=O)N=C1SC2CS(=O)(=O)CC2N1c1cccc(C(F)(F)F)c1 (stereo unspecified)	GPR151 activ 7.5 | GPR151 conf act inactive | GPR119 counter inactive
O=C(CCN1N=C(c2ccccc2)CCC1=O)NCc1ccc2c(c1)OCO2	GPR151 activ 7.2 | GPR151 conf act inactive | GPR119 counter inactive
Cc1ccc2onc(CNC(=O)N3CCCC(C)C3)c2c1 (stereo unspecified)	GPR151 activ 6.9 | GPR151 conf act inactive | GPR119 counter inactive
Cc1cccc2c1-c1sc(C(=O)NCCN3CCN(C)CC3)cc1CO2	none
Cc1cccc(N(CC(=O)Nc2ccc(CC#N)cc2)S(C)(=O)=O)c1C	none
O=c1c2nccnc2nc(SCc2cccc(F)c2)n1Cc1ccco1	GPR151 activ 12 | GPR151 conf act inactive | GPR119 counter inactive
Cc1cccc(NC(=O)Nc2cnn(-c3cccc(C(=O)Nc4ccnc(C)c4)c3)c2)c1	GPR151 activ 6.6 | GPR151 conf act inactive | GPR119 counter inactive
O=Cc1cc(C(=O)O)cc2c1OCOC2	GPR151 activ 11 | GPR151 conf act inactive | GPR119 counter inactive
CCc1ccc(NC(=O)CSc2nc3ccccc3c(=O)n2CCc2ccc(OC)c(OC)c2)cc1	none
